The source of these data is PubChem BioAssay (EPA / NIEHS).

Inconclusive results are not listed. Calls of active or inactive are those of the source. The calls were made as follows: active = hit-call score of the fitted dose curve at least 0.9, where 1 is the maximum; inconclusive = response in the unintended direction; inactive = score below 0.9.

This assay deals with human Retinoic Acid Receptor gamma (RARg), RARG (gene 5916) (UniProt P13631). The experiment in a line: ATG_RARg_TRANS: Attagene TRANS-FACTORIAL HepG2 Assay for human Retinoic Acid Receptor gamma (RARg) (AID 2283009). As for the experimental part: ATG_TRANS is a cell-based, multiplexed-readout assay that uses HepG2, a human liver cell line, with measurements taken at 24 hours after chemical dosing in a 24-well plate.ATG_RARg_TRANS is one of 30 assay component(s) measured or calculated from the ATG_TRANS assay. It is designed to make measurements of mRNA induction, a form of inducible reporter, as detected with fluorescence intensity signals by Reverse transcription polymerase chain reaction (RT-PCR) and Capillary electrophoresis technology.Data from the assay component ATG_RARg_TRANS was analyzed into 1 assay endpoint. This assay endpoint, ATG_RARg_TRANS, was analyzed in the positive analysis fitting direction relative to DMSO as the negative control and baseline of activity. Using a type of inducible reporter, measures of mRNA for gain-of-signal activity can be used to understand the reporter gene at the transcription factor-level as they relate to the gene RARG. Furthermore, this assay endpoint can be referred to as a primary readout, because this assay has produced multiple assay endpoints where this one serves a reporter gene function. To generalize the intended target to other relatable targets, this assay endpoint is annotated to the nuclear receptor intended target family, where the subfamily is non-steroidal.
human Retinoic Acid Receptor gamma (RARg), RARG (gene 5916), sequence (P13631 whole entry, looked up): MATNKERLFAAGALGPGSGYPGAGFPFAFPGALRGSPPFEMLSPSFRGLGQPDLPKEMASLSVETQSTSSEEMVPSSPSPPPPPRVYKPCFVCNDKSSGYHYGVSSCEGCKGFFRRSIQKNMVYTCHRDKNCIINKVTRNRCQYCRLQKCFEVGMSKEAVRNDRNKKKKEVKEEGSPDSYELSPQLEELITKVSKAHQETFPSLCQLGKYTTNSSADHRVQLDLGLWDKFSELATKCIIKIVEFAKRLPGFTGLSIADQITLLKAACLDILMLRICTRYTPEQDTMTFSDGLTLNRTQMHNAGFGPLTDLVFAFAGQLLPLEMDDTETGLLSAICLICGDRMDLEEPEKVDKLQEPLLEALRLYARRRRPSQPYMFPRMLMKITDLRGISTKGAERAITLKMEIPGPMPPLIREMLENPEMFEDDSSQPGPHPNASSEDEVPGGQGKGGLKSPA
Human liver HepG2 cells are transiently transfected with multiple reporter transcription units (MRTUs) in 6-well plates using FuGene 6 reagent (Roche; 3 ml FuGene/1 mg DNA). The MRTU constructs are regulated by a cis-regulating element (promoter). […] A major difference between the CIS and TRANS system is that in CIS activities of endogenous TFs are measured, whereas the TRANS assay evaluates changes in activities of exogenous, chimeric NR-Gal4 proteins. […] At the end of 24 hour incubation, total RNA was isolated using TriZol reagent (Invitrogen). The isolated RNA is then reverse-transcribed using oligo(dT) primer and Mo-MLV reverse transcriptase (Invitrogen) with DNAse I (Ambion) treatment for 30 min. The one-tenth of the produced cDNA was amplified by PCR using Taq DNA polymerase (Invitrogen) and two reporter sequence-specific primers. The PCR products were fluorescently labeled by primer extension with 6-arboxyfluorescein (6-FAM) 5'-labeled reporter sequence-specific primer (2 min at 95 C, 20 s at 68 C and 10 min at 72 C) and these products were digested with 5U of HpaI (New England Biolabs) for 2h at 37 C. […] The raw capillary electrophoresis data was processed using Attagraph software (Attagene).
As for `N[C@@H](Cc1c[nH]c2ccccc12)C(=O)O`, the compound was classed as inactive.
Turning to `CCN(CC)CCOc1ccc(C(=C(Cl)c2ccccc2)c2ccccc2)cc1`, the compound was called inactive.
For `Cc1ccc(-c2cc(C(F)(F)F)nn2-c2ccc(S(N)(=O)=O)cc2)cc1`, the result was inactive.
As to `O=[Si]=O`, the compound was called inactive.
Next, `O=C(N[C@@H](c1ccccc1)[C@@H]1CCCCN1)c1cccc(C(F)(F)F)c1Cl`: “inactive”.
On to `O=C(O)CN(CC(=O)O)CC(=O)O`, for which the call was inactive.
Regarding `Oc1ccc(O)cc1`, the result was inactive.
As to `Nc1nc(=S)c2[nH]cnc2[nH]1`, the outcome was inactive.
As for `CCCC(=O)O`, the entry is “inactive”; as for `NC=O`, “inactive”.
Consider `CC(C)(O)c1ccc(CNC(=O)c2cccnc2Oc2ccc(F)cc2)cc1`, for which the compound was classed as inactive.
As to `Oc1ccccc1O`, the call was inactive.
As for `O=C1OC(c2ccc(O)cc2)(c2ccc(O)cc2)c2ccccc21`, the entry is “inactive”; as for `CC(C)COC(=O)CCCCC(=O)OCC(C)C`, “inactive”.
As for `CC(C)c1cccc(C(C)C)c1NC(=O)NS(=O)(=O)c1cc(C(C)(C)O)co1`, the entry is “inactive”; as for `CC(COCC(C)OC(=O)c1ccccc1)OC(=O)c1ccccc1` (stereo not drawn), “inactive”; as for `NC1CCCCC1`, “inactive”.
Take `Cn1cnc2c1c(=O)[nH]c(=O)n2C`: the call was inactive.
